Results reported in PMC5913336, “True equilibrium measurement of transcription factor-DNA binding affinities using automated polarization microscopy”.

What follows are sequences tested against T1, Kni (Drosophila melanogaster, UniProt P10734 2-102) (assay: FP; 33 mM phosphate pH 7.0, 90 mM NaCl, 0.01% Tween 20, 0.1 mM DTT, 0.5% agarose; room temperature). Conditions: tags: N-GST (pGEX-6P-1, kept); dsDNA, one strand shown.
T1 sequence: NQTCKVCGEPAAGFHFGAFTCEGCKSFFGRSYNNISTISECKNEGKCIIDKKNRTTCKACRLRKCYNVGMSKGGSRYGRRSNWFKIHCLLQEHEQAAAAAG

| Sequence | binding signal | Kd |
| --- | --- | --- |
| CAAAACTAGGGCACT | 2.34 Kd / Kd of best base at the position |  |
| CAAAACTAGAGAACT | 69.3 Kd / Kd of best base at the position |  |
| CACAACTAGAGCACT | 2.2 Kd / Kd of best base at the position |  |
| TAAAACTAGAGCACT | 1.43 Kd / Kd of best base at the position |  |
| CAAAACTCGAGCACT | 9.21 Kd / Kd of best base at the position |  |
| CAAAACTAGAGCACT |  | ~1.8 nM |
| CAAAATTAGAGCACT | 1.05 Kd / Kd of best base at the position |  |
| CAATACTAGAGCACT | 6.63 Kd / Kd of best base at the position |  |
| CAAAACTATAGCACT | 12.9 Kd / Kd of best base at the position |  |
| CAAAACTAGTGCACT | 4.66 Kd / Kd of best base at the position |  |

What follows are sequences tested against T2, Cad (Drosophila melanogaster, UniProt P09085 273-344) (assay: FP; 20 mM Tris-acetate pH 7.0, 50 "nM" NaCl as printed (probably mM), 0.01% Tween 20, 0.1 mM DTT; conventional titration). Conditions: tags: N-GST (pGEX-6P-1, kept); dsDNA, one strand shown.
T2 sequence: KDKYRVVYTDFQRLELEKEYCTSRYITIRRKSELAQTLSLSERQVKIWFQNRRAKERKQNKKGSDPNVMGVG

| Sequence | binding signal |
| --- | --- |
| GACTTTTTATA | 1.8 Kd / Kd of best base at the position |
| CACTTGTTATA | 16.7 Kd / Kd of best base at the position |
| CAATTTTTATA | 2 Kd / Kd of best base at the position |
| CACTTTTTATC | 13.5 Kd / Kd of best base at the position |
| CACCTTTTATA | 1.7 Kd / Kd of best base at the position |
| CACTATTTATA | 2.8 Kd / Kd of best base at the position |
| CACTCTTTATA | 7.2 Kd / Kd of best base at the position |
| CACTTTTCATA | 17.6 Kd / Kd of best base at the position |
| CACGTTTTATA | 5.5 Kd / Kd of best base at the position |
| CACTTTTTACA | 1.6 Kd / Kd of best base at the position |
| CCCTTTTTATA | 1 Kd / Kd of best base at the position |
| CACTTTGTATA | 27.9 Kd / Kd of best base at the position |
| CTCTTTTTATA | 4.6 Kd / Kd of best base at the position |
| CACTTTTTTTA | 181 Kd / Kd of best base at the position |
| CACTTTATATA | 3 Kd / Kd of best base at the position |
| CACTTTTAATA | 4.1 Kd / Kd of best base at the position |
| CACTTTTGATA | 50.5 Kd / Kd of best base at the position |
| CACTTTTTATT | 5.4 Kd / Kd of best base at the position |
| CACTTTTTCTA | 287 Kd / Kd of best base at the position |
| CACTGTTTATA | 3.1 Kd / Kd of best base at the position |
| CACTTTTTATG | 2.2 Kd / Kd of best base at the position |
| AACTTTTTATA | 2.9 Kd / Kd of best base at the position |
| CACATTTTATA | 2.5 Kd / Kd of best base at the position |
| CACTTTTTAGA | 16 Kd / Kd of best base at the position |
| CACTTATTATA | 2.8 Kd / Kd of best base at the position |
| CGCTTTTTATA | 3.5 Kd / Kd of best base at the position |
| CACTTTCTATA | 37.9 Kd / Kd of best base at the position |
| CACTTCTTATA | 16.8 Kd / Kd of best base at the position |
| CACTTTTTGTA | 29 Kd / Kd of best base at the position |
| CACTTTTTAAA | 13.6 Kd / Kd of best base at the position |
